The whole screen tested about 340,000 compounds, of which about 280 (0.082%) were called active. Shown is part of a subset that was picked to be rich in actives. A number with no mark means an inactive call. No stated cut-off is given here; in the data, active means inhibition mostly above about 23% (no sharp cut-off); inactive means mostly below about 18%.

For 27 compounds, inhibition results are on record in PubChem BioAssay AID504634 (The Scripps Research Institute Molecular Screening Center, 2011).

The assay deals with 5-hydroxytryptamine receptor 5A (Homo sapiens) (UniProt P47898). As to the kind of experiment: HTR5A inverse agonists in luminescence cell assay, primary screen, counter-screen for OPRM1-OPRD1 heterodimer inverse agonist project, full-deck HTS (AID 504634).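 Further: 0% = cells with DMSO and 100% = no-cell wells with DMSO.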 The settings on record: HTR5A cell line, inverse agonism, at 9.3 µM, active compounds read high. Background: The purpose of a counterscreen is to sort out artefacts and off-target activity.
5-hydroxytryptamine receptor 5A (Homo sapiens), sequence (P47898 whole entry, looked up): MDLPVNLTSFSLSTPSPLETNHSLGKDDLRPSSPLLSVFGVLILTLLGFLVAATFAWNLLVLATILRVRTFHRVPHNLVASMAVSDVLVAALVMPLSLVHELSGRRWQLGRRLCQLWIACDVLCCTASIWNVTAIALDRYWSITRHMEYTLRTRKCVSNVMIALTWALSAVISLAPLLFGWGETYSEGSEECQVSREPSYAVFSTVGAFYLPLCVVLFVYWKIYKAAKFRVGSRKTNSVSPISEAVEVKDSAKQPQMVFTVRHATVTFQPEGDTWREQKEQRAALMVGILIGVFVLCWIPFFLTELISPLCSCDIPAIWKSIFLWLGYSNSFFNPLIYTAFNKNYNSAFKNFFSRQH
In the case of `CC(=O)N1CCN(c2ccc(NCc3ccc(C(C)C)cc3)cc2)CC1`, the inhibition is -28.6%.

On to `CN1C(CC(=O)Nc2ccc(Br)cc2)c2ccccc2CC1(C)C` (configuration not stated), for which the inhibition is -2.97%.

In the case of `CCOc1ccc(CCNC(=O)CN2C(=O)NC3(CCc4ccccc43)C2=O)cc1OCC` (configuration not stated), the inhibition is 16.7%.

In the case of `Cc1nc(N)c(Br)c(C)c1Br`, the inhibition was -6.08%.

For `COC(=O)c1ccc(NC(=S)NN2CCOCC2)cc1`, the inhibition is 13.4%.

Turning to `COc1cc(N2CCCC2)c(OC)cc1/C=C(/C#N)c1cccc(Br)c1`, the inhibition is 0.8%.

With `CC[C@H](C)[C@@H](C(=O)N1CCNCC1)n1cc([C@@H](N)Cc2ccc(O)cc2)nn1`, the inhibition is -7.48%.

Regarding `COc1ccccc1C1=CC(=O)CCC1`, the inhibition was 2.76%.

Take `Cc1ccc2cc(CN(c3ccc(C)c(C)c3)S(C)(=O)=O)c(=O)[nH]c2c1`: the inhibition was -3.96%.

As to `Cc1ccc(S(=O)(=O)NCC(C)NS(C)(=O)=O)cc1` (configuration not stated), the inhibition was -0.41%.

With `O=C(CC1C(=O)NCCN1Cc1ccc(-c2ccccc2)cc1)NCc1ccncc1` (configuration not stated), the inhibition is -12.3%.

For the compound `CCC(C(=O)OC)n1cnc2scc(-c3ccc(C)cc3)c2c1=O` (configuration not stated), the inhibition was 18%.

As to `COc1ccc(N/N=C2/CCCCC2=O)cc1`, the inhibition is -17.4%.

With `O=c1o[nH]c(-c2ccccc2)c1N=Nc1c(F)cccc1Cl`, the inhibition was -12.2%.

Turning to `CC(C)CCNC(=O)CCNS(=O)(=O)c1ccc(Cl)cc1`, the inhibition was -7.35%.

Take `Cc1nn(CCCC(=O)NCc2ccccc2Cl)c(=O)c2nccn12`: the inhibition is -28.5%.

On to `O=c1[nH]nc(Cc2ccccn2)c2ccccc12`, for which the inhibition was 34.8%.

For `Cc1cc(-c2ccc(S(=O)(=O)N3CCN(c4cccc(C(F)(F)F)c4)CC3)s2)on1`, the inhibition was -11.3%.

As to `COCCn1c(SCC(=O)Nc2cc(Cl)ccc2OC)nc2c(c1=O)SC(C)C2` (configuration not stated), the inhibition is -31.9%.

For the compound `Cc1ccc(S(=O)(=O)C2(S(=O)(=O)c3ccc(C)cc3)CCCC2)cc1`, the inhibition is -9.41%.

In the case of `O=C(O)c1ccc(-n2nc(-c3ccccc3)c3ccccc3c2=O)cc1`, the inhibition was 0.76%.

Regarding `COc1ccc(/C=C/C(=O)c2cc(Br)ccc(=O)c2O)cc1`, the inhibition is -37%.

As for `CCNS(=O)(=O)c1ccc(CCC(=O)N2CCN(c3ccc(OC)cc3)CC2)cc1`, the inhibition was 8.47%.

Consider `CCSc1nc2sc3c(c2c(=O)n1-c1ccc(C)cc1)CCN(C)C3`, for which the inhibition is -7.48%.

On to `COc1ccc(S(=O)(=O)N2CCSCC2)cc1`, for which the inhibition is 16.4%.

As for `CCOC(=O)c1c(C)[nH]c(C)c1S(=O)(=O)NCCCc1ccco1`, the inhibition was 16.2%.

Turning to `C=C1CCN([C@@H](Cc2ccccc2)C(=O)N2CCOCC2)S(=O)(=O)c2ccccc21`, the inhibition was -14.5%.

In general, inhibition refers to the change of the read-out against control, counted positive when it falls.
